Key:
Assay in all cases: relative growth (AUC of 72 h growth curve relative to DMSO control, dAUC) (ratio); higher = more growth (less inhibition), active = hit call of the paper
Conditions in all cases: 20 µM;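 active = growth AUC significantly below the DMSO wells by Dunnett test; inactive = the rest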
[1] = test system: Aeromonas 1 (Aeromonas sp. AE235)
Procedure, shortened: (§1)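 Whole sediment communities and bacterial isolates from Icelandic stream sediments and Silwood Park soil were brought to carrying capacity in Luria–Bertani medium. They were then diluted 1:100 into 96-well plates with each chemical at 20 µM in 1% DMSO, and A600 was recorded every hour for 72 h. The area under each growth curve, integrated by spline, was averaged across three biological replicates. This figure, divided by the mean of the DMSO controls, gives relative growth (dAUC).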

[2] = test system: Aeromonas 2 (Aeromonas sobria)
Procedure, shortened: as §1

[3] = test system: Aeromonas 3 (Aeromonas popoffii)
Procedure, shortened: as §1

[4] = test system: Argrobacterium 1 (Agrobacterium sp.)
Procedure, shortened: as §1

[5] = test system: Arthrobacter 1 (Arthrobacter humicola)
Procedure, shortened: as §1

[6] = test system: Arthrobacter 2 (Arthrobacter humicola)
Procedure, shortened: as §1

[7] = test system: Arthrobacter 3 (Arthrobacter sp.)
Procedure, shortened: as §1

Community 4 = test system: Community 4
Procedure, shortened: as §1

Community 6 = test system: Community 6
Procedure, shortened: as §1

Community 10 = test system: Community 10
Procedure, shortened: as §1

Row | Compound | relative growth [1] | relative growth [2] | relative growth [3] | relative growth [4] | relative growth [5] | relative growth [6] | relative growth [7] | relative growth (Community 4) | relative growth (Community 6) | relative growth (Community 10)
1 | Fc1ccc(Oc2ccnc3cc(Cl)cc(Cl)c23)cc1 | 1.01 (inactive) | 1.03 (inactive) | 1 (inactive) | 1.06 (inactive) | 0.954 (inactive) | 1.1 (inactive) | 1.08 (inactive) | 0.987 (inactive) | 0.935 (inactive) | –
2 | CC(Oc1ccc(Oc2nc3ccc(Cl)cc3o2)cc1)C(=O)O (stereo unspecified) | 1.02 (inactive) | 1.01 (inactive) | 1.04 (inactive) | 1.01 (inactive) | 1.08 (inactive) | 0.93 (inactive) | 1.01 (inactive) | 0.991 (inactive) | 1.07 (inactive) | 1.15 (inactive)
3 | N#C/N=C1\SCCN1Cc1ccc(Cl)nc1 | 0.998 (inactive) | 1 (inactive) | 1 (inactive) | 0.984 (inactive) | 1.1 (inactive) | 1.11 (inactive) | 1.06 (inactive) | 1.04 (inactive) | 1.05 (inactive) | 1.02 (inactive)
4 | CC(C)(C)C(O)(CCc1ccc(Cl)cc1)Cn1cncn1 (stereo unspecified) | 0.916 (inactive) | 0.917 (inactive) | 1.01 (inactive) | 0.949 (inactive) | 0.544 (active) | 0.232 (active) | 0.39 (active) | 0.913 (inactive) | 0.878 (inactive) | 0.835 (inactive)
5 | C[N+](C)(C)CCCl | 0.996 (inactive) | 0.944 (inactive) | 0.977 (inactive) | 1.01 (inactive) | 1.05 (inactive) | 1 (inactive) | 0.987 (inactive) | 0.978 (inactive) | 0.92 (inactive) | 0.819 (inactive)
6 | CO/C=C(/C(=O)OC)c1ccccc1COc1cccc(C(F)(F)F)n1 | 0.992 (inactive) | 0.905 (inactive) | 0.97 (inactive) | 1.06 (inactive) | 0.923 (inactive) | 0.886 (inactive) | 1.02 (inactive) | 0.935 (inactive) | 0.929 (inactive) | –
7 | O=[N+]([O-])/N=C1\NCCN1Cc1ccc(Cl)nc1 | 0.99 (inactive) | 0.99 (inactive) | 0.999 (inactive) | 0.959 (inactive) | 0.949 (inactive) | 1.06 (inactive) | 0.929 (inactive) | 1.11 (inactive) | 1.11 (inactive) | 1.23 (inactive)
8 | COC(=O)N(OC)c1ccccc1COc1ccn(-c2ccc(Cl)cc2)n1 | 1.04 (inactive) | 0.927 (inactive) | 0.979 (inactive) | 1.04 (inactive) | 1.16 (inactive) | 1.02 (inactive) | 0.903 (inactive) | 0.941 (inactive) | 1.03 (inactive) | 0.903 (inactive)
9 | Cc1cc(C(F)(C(F)(F)F)C(F)(F)F)ccc1NC(=O)c1cccc(I)c1C(=O)NC(C)(C)CS(C)(=O)=O | 0.939 (inactive) | 0.974 (inactive) | 1.41 | 0.695 (active) | 0.792 (inactive) | 1.02 (inactive) | 0.822 (inactive) | 0.805 (inactive) | 0.894 (inactive) | 1.21 (inactive)
10 | CCCCCCCCCCCCNC(=N)N | 0.94 (inactive) | 0.928 (inactive) | 0.97 (inactive) | 0.233 (active) | 0.0065 (active) | 0.00389 (active) | 0.0063 (active) | 0.501 (active) | 0.407 (active) | 0.505 (active)
11 | CN/C(=N/CC1CCOC1)N[N+](=O)[O-] (stereo unspecified) | 1 (inactive) | 1.02 (inactive) | 1.05 (inactive) | 1.02 (inactive) | 1.01 (inactive) | 1.03 (inactive) | 0.998 (inactive) | 1.09 (inactive) | 1 (inactive) | 0.953 (inactive)
12 | CNC(=O)Oc1cccc2ccccc12 | 0.941 (inactive) | 0.918 (inactive) | 0.921 (inactive) | 1.09 (inactive) | 0.924 (inactive) | 1.07 (inactive) | 1.14 (inactive) | 0.976 (inactive) | 1.01 (inactive) | 0.847 (inactive)
13 | C[C@@H]1[C@@H](c2ccc(Cl)cc2)SC(=O)N1C(=O)NC1CCCCC1 | 1.02 (inactive) | 1.02 (inactive) | 1.01 (inactive) | 1.04 (inactive) | 0.906 (inactive) | 0.925 (inactive) | 1.02 (inactive) | 0.946 (inactive) | 1.02 (inactive) | 1.03 (inactive)
14 | N#Cc1cc(Br)c(O)c(Br)c1 | 0.985 (inactive) | 0.899 (inactive) | 1.01 (inactive) | 1.03 (inactive) | 0.984 (inactive) | 0.827 (inactive) | 1.02 (inactive) | 1.08 (inactive) | 1.05 (inactive) | –
15 | C#CCN1C(=O)COc2cc(F)c(N3C(=O)C4=C(CCCC4)C3=O)cc21 | 0.987 (inactive) | 0.969 (inactive) | 0.982 (inactive) | 0.996 (inactive) | 1.03 (inactive) | 0.974 (inactive) | 0.979 (inactive) | 0.951 (inactive) | 0.959 (inactive) | 0.871 (inactive)
16 | COCc1cnc(C2=NC(C)(C(C)C)C(=O)N2)c(C(=O)O)c1 (stereo unspecified) | 0.932 (inactive) | 0.973 (inactive) | 1 (inactive) | 1 (inactive) | 0.954 (inactive) | 1.01 (inactive) | 0.931 (inactive) | 0.84 (inactive) | 0.937 (inactive) | 0.96 (inactive)
17 | CN(C)C(CSS(=O)(=O)O)CSS(=O)(=O)O | 0.987 (inactive) | 0.976 (inactive) | 0.992 (inactive) | 0.997 (inactive) | 1.02 (inactive) | 1.04 (inactive) | 1.04 (inactive) | 1.04 (inactive) | 0.914 (inactive) | 0.835 (inactive)
18 | COP(N)(=O)SC (stereo unspecified) | 0.996 (inactive) | 1 (inactive) | 0.972 (inactive) | 1.14 (inactive) | 0.92 (inactive) | 0.0085 (active) | 0.137 (active) | 0.808 (inactive) | 0.626 (active) | 0.803 (inactive)
19 | CC(C)N1C(=O)c2ccccc2NS1(=O)=O | 0.965 (inactive) | 0.994 (inactive) | 0.991 (inactive) | 0.998 (inactive) | 1.03 (inactive) | 1.05 (inactive) | 1.13 (inactive) | 0.932 (inactive) | 0.962 (inactive) | –
20 | CO/C=C(/C(=O)OC)c1ccccc1Oc1cc(Oc2ccccc2C#N)ncn1 | 0.938 (inactive) | 0.929 (inactive) | 0.947 (inactive) | 1.02 (inactive) | 0.985 (inactive) | 1 (inactive) | 1.08 (inactive) | 1.1 (inactive) | 0.903 (inactive) | –
21 | CC(C1CC1)C(O)(Cn1cncn1)c1ccc(Cl)cc1 (stereo unspecified) | 0.97 (inactive) | 0.942 (inactive) | 0.964 (inactive) | 1.09 (inactive) | 0.89 (inactive) | 0.961 (inactive) | 0.944 (inactive) | 1.01 (inactive) | 1.02 (inactive) | –
22 | COc1ccc(C(=CC(=O)N2CCOCC2)c2ccc(Cl)cc2)cc1OC (mixture of isomers) | 0.973 (inactive) | 0.993 (inactive) | 0.998 (inactive) | 1.03 (inactive) | 1.06 (inactive) | 0.983 (inactive) | 0.973 (inactive) | 1.07 (inactive) | 0.974 (inactive) | –
23 | Cc1nc(N(C)C)nc(OC(=O)N(C)C)c1C | 0.991 (inactive) | 0.948 (inactive) | 0.968 (inactive) | 0.962 (inactive) | 0.924 (inactive) | 0.847 (inactive) | 0.932 (inactive) | 0.871 (inactive) | 0.942 (inactive) | –
24 | O=C1C=C(N(Cc2ccc(Cl)nc2)CC(F)F)CO1 | 0.953 (inactive) | 0.967 (inactive) | 0.978 (inactive) | 0.974 (inactive) | 1.05 (inactive) | 1.08 (inactive) | 1.01 (inactive) | 1.01 (inactive) | 0.923 (inactive) | –
25 | CN1COCN(Cc2cnc(Cl)s2)/C1=N\[N+](=O)[O-] | 0.991 (inactive) | 0.983 (inactive) | 0.984 (inactive) | 1.04 (inactive) | 1.04 (inactive) | 1.02 (inactive) | 1.13 (inactive) | 1.04 (inactive) | 0.963 (inactive) | –
26 | N#Cc1c[nH]cc1-c1cccc2c1OC(F)(F)O2 | 0.982 (inactive) | 0.92 (inactive) | 0.986 (inactive) | 0.99 (inactive) | 0.868 (inactive) | 0.824 (inactive) | 0.882 (inactive) | 0.977 (inactive) | 0.93 (inactive) | –
27 | C[N+]1(C)CCCCC1 | 1.03 (inactive) | 1.01 (inactive) | 1.02 (inactive) | 0.994 (inactive) | 1.08 (inactive) | 0.96 (inactive) | 1.04 (inactive) | 1.09 (inactive) | 1.07 (inactive) | –
28 | CCCCOC(=O)[C@H](C)Oc1ccc(Oc2ccc(C#N)cc2F)cc1 | 1.04 (inactive) | 1.07 (inactive) | 1.05 (inactive) | 1.11 (inactive) | 1.11 (inactive) | 0.875 (inactive) | 0.882 (inactive) | 1.03 (inactive) | 1.03 (inactive) | –
29 | CCCSP(=O)(OCC)Oc1ccc(Br)cc1Cl (stereo unspecified) | 1.02 (inactive) | 1.02 (inactive) | 0.994 (inactive) | 1.12 (inactive) | 0.894 (inactive) | 0.745 (inactive) | 0.973 (inactive) | 0.833 (inactive) | 0.83 (inactive) | –

— the supplement of paper PMC12067926
